Drawing on PubChem BioAssay, this text covers growth inhibition, inhibition and outcome for 22 compounds.

Test [1] is described as follows: antimalarial activity against Dd2 strain (AID 2302;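 active = growth inhibition above 50% at the single 2 µM test dose, taken to imply half-maximal potency below 2 µM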;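 also: 0% = DMSO untreated growth and 100% = chloroquine plus artemisinin killed control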). The note with it: P. falciparum Dd2 in RBCs, LDH growth readout, 72 h; at 2 µM; hits give high values.
Test [2] addresses L-lactate dehydrogenase (Plasmodium falciparum (isolate CDC / Honduras)) (UniProt Q27743). Description: PfLDH activity inhibition – cell lysate, 3D7 strain, counter-screen for P. falciparum growth inhibition project (AID 2304).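 Also: 0% = vehicle and 100% = reference inhibitor.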 The following applies: P. falciparum 3D7 crude extract, LDH APAD/NBT absorbance; at 2 µM; hits give high values.
A short description of test [3]: inhibition of 3D7 malaria parasite growth – strain 3D7 (AID 2306).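 Also: 0% = DMSO wells and 100% = chloroquine plus artemisinin control wells.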 The note with it: P. falciparum 3D7 erythrocytic growth, LDH absorbance, 72 h; at 2 µM; hits give high values.
The target of test [4] is Calcium-dependent protein kinase 1 (Plasmodium falciparum (isolate 3D7)) (UniProt P62344). The test can be described thus: PfCDPK1 kinase inhibitors, biochemical, TCAMS library (AID 1159585; cut-off not given, nearly all actives have IC50 up to about 0.98 µM;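 also: inhibitors leave more ATP so luminescence rises with inhibition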). The note with it: recombinant PfCDPK1, Kinase-Glo ATP depletion luminescence. On the technique in general: Kinase-Glo measures the ATP left after a reaction by luminescence.
Calcium-dependent protein kinase 1 (Plasmodium falciparum (isolate 3D7)), sequence (P62344 whole entry, looked up): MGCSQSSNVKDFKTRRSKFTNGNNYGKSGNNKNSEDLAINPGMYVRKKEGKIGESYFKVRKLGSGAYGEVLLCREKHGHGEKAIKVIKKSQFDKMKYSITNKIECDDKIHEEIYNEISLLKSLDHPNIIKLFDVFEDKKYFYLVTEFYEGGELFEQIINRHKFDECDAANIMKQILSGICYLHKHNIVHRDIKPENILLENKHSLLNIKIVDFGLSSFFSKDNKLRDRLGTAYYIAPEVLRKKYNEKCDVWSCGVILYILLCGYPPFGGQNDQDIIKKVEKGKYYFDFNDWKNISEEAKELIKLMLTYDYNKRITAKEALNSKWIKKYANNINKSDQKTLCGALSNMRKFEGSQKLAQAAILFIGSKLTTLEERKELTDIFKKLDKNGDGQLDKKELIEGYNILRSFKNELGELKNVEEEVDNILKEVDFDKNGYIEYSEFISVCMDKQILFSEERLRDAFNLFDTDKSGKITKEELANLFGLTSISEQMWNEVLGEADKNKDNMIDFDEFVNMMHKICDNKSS
Test [5] concerns the target Plasmodium falciparum protein kinase 6 (PK6, PF3D7_1337100) (UniProt Q8IDW1). Description: PfPK6 kinase inhibitors, biochemical, TCAMS library (AID 1159586). The following applies: recombinant PfPK6, Kinase-Glo ATP depletion luminescence.
For test [6], the target named is Protein kinase 7 (PK7), Plasmodium falciparum 3D7 (PF3D7_0213400) (UniProt Q7YTF7). Description: inhibition of Plasmodium PK7 catalytic activity – biochemical, TCAMS antimalarial set, Kinase-Glo luminescence (AID 1159587). The following applies: recombinant PfPK7, Kinase-Glo ATP depletion luminescence.
Protein kinase 7 (PK7), Plasmodium falciparum 3D7 (PF3D7_0213400), sequence (Q7YTF7 1-343): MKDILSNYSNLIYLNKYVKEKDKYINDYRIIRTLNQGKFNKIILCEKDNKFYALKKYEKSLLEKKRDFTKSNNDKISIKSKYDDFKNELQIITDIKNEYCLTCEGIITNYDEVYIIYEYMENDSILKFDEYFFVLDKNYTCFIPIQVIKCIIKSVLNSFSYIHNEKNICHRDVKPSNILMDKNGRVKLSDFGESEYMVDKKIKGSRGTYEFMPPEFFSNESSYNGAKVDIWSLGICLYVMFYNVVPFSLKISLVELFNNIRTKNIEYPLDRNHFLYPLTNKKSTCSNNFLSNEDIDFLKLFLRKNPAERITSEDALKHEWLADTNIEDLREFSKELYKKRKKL
The target of test [7] is Calcium-dependent protein kinase 4 (Plasmodium falciparum (isolate 3D7)) (UniProt Q8IBS5). The test can be described thus: PfCDPK4 kinase inhibitors, biochemical, TCAMS library (AID 1159588; cut-off not given, nearly all actives have IC50 up to about 0.91 µM). The following applies: recombinant PfCDPK4, Kinase-Glo ATP depletion luminescence.
Calcium-dependent protein kinase 4 (Plasmodium falciparum (isolate 3D7)), sequence (Q8IBS5 whole entry, looked up): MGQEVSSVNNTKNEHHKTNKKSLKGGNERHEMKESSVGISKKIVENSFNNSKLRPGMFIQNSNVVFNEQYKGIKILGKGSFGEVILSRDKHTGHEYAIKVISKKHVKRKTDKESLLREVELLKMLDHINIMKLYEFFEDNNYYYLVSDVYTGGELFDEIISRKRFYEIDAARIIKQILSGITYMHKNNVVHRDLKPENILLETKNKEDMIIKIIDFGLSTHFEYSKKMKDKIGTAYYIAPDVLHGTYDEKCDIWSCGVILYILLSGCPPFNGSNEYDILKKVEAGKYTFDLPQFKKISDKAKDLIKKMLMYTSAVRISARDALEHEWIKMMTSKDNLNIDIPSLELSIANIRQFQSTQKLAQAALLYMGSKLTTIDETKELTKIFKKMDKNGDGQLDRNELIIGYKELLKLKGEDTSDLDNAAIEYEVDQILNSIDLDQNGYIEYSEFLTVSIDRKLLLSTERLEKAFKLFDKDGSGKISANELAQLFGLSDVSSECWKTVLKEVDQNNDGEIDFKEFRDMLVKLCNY
Test [8] is described as follows: HepG2 cytotoxicity, primary screen, cytotoxicity control for P. falciparum antimalarial project, cell-based, ATP luminescence (AID 2303;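 active = inhibition above 50%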;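 also: 0% = DMSO wells and 100% = digitonin-killed cells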). The note with it: HepG2 viability, 24-48 h, at 10 µM, hits give high values.

Usually inhibition stands for the drop in the measured response relative to a control, in per cent.

Molecules are shown by their SMILES. A number with no mark means an inactive call. For some of these results: Potency and affinity values are given separately. The source made the active and inactive calls. Unless noted, no rule for the calls is given here.

Plasmodium falciparum protein kinase 6 (PK6, PF3D7_1337100), sequence (Q8IDW1 1-305): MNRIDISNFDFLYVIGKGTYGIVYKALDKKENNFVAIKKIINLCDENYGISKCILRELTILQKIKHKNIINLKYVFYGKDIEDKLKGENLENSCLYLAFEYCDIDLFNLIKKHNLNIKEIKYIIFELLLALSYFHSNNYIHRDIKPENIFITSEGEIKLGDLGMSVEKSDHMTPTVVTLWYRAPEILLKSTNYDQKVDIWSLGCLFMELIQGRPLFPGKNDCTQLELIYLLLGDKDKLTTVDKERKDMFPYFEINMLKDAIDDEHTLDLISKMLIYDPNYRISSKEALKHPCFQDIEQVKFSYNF
L-lactate dehydrogenase (Plasmodium falciparum (isolate CDC / Honduras)), sequence (Q27743 whole entry, looked up): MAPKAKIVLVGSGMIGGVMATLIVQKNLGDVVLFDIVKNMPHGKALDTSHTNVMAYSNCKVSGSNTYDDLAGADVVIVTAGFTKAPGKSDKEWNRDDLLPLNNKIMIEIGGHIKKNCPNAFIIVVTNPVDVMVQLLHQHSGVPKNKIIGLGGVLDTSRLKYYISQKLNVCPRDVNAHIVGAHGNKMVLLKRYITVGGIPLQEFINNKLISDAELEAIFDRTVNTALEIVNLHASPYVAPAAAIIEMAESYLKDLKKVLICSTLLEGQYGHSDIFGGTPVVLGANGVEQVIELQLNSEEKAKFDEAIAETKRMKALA

Regarding `COc1cc(Cc2cnc(N)nc2N)cc(OCCCC(=O)O)c1OC`, the growth inhibition in test [1] was -3%; in test [3], 84% (active). Further, the inhibition in test [2] is 3%. The outcome in test [4], in test [5], in test [6] and in test [7] was inactive.
As for `CC(C)(C)c1ccc(-c2nnc(N)nc2N)cc1`, the values for the growth inhibition in test [1] and in test [3] were -4% and 92% (active), respectively. Besides, in test [2], the inhibition was -4%. The result in test [4], in test [5], in test [6] and in test [7] was inactive.
`Cc1[nH]c(C)c(-c2ccc(Sc3ccc(Cl)cc3)cc2)c(=O)c1Br`: the growth inhibition in test [1] is 97% (active); in test [3], 98% (active). In addition, the inhibition in test [2] was 0%. The outcome in test [4], in test [5], in test [6] and in test [7] was inactive.
Turning to `COCCOCCOCCn1ccc2c3c(N)nc(N)nc3ccc21`, the figures for the growth inhibition in test [1] and in test [3] were 0% and 97% (active), respectively. In addition, the inhibition in test [2] is -10%. Besides, the outcome in test [4], in test [5], in test [6] and in test [7] was inactive.
In the case of `CC1CN=C(c2ccc(NC(=O)Nc3ccc(C4=NCC(C)N4)cc3)cc2)N1` (centres undefined), the growth inhibition was 67% (active) in test [1] and 85% (active) in test [3]. The inhibition in test [2] is 0%. The outcome in test [4], in test [5], in test [6] and in test [7] was inactive.
As to `COc1cc(Cc2cnc(N)nc2N)cc(OCCCCNS(=O)(=O)C(F)(F)F)c1OC`, the figures for the growth inhibition in test [1] and in test [3] were -5% and 84% (active), respectively. Besides, the inhibition in test [2] is 7%. Further, the result in test [4], in test [5], in test [6] and in test [7] was inactive.
Turning to `CCCCOc1c(CCNCCCCNCCc2cc(OC)c3ccccc3c2OCCCC)cc(OC)c2ccccc12`, the growth inhibition in test [1] was 47%; in test [3], 91% (active). Also, the inhibition in test [2] is 7%. Moreover, the result in test [4], in test [5], in test [6] and in test [7] was inactive.
For `CN1CCN(c2ccc3nc(-c4ccc5nc(-c6ccc([N+](=O)[O-])c(N)c6)[nH]c5c4)[nH]c3c2)CC1`, the growth inhibition in test [1] was 101% (active); in test [3], 100% (active). For the same compound, the inhibition in test [2] is -7%. Also, the outcome in test [4], in test [5], in test [6] and in test [7] was inactive.
Turning to `CC(C)Oc1ccc2ccccc2c1CNCCCCCCNCc1c(OC(C)C)ccc2ccccc12`, the figures for the growth inhibition in test [1] and in test [3] were 90% (active) and 99% (active), respectively. In addition, in test [2], the inhibition was -7%. For the same compound, the result in test [4], in test [5], in test [6] and in test [7] was inactive.
As for `CCCCSc1ccc(CNCCCCCCNCc2ccc(SCCCC)c3ccccc23)c2ccccc12`, the figures for the growth inhibition in test [1] and in test [3] were 48% and 94% (active), respectively. For the same compound, in test [2], the inhibition is 0%. Further, the outcome in test [4], in test [5], in test [6] and in test [7] was inactive.
As for `O=C(CN1C(=O)CC1S(=O)(=O)Cc1ccco1)NCCCCCCc1ccc(F)cc1` (centres undefined), the inhibition was -2% in test [8] and -4% in test [2]. The growth inhibition in test [3] was 95% (active). The result in test [4], in test [5], in test [6] and in test [7] was inactive.
As to `COc1cc(Cc2cnc(N)nc2N)ccc1OCc1csc(-c2ccc(Cl)cc2)n1`, the inhibition in test [8] was 39%; in test [2], 2%. Further, the growth inhibition in test [3] is 93% (active). Besides, the outcome in test [4], in test [5], in test [6] and in test [7] was inactive.
With `C[C@H]1CN(Cc2ccc(-c3cccc(CNC(=O)c4cccc(C(=O)c5ccc(Cl)c(Cl)c5)c4)c3)s2)CCN1`, the inhibition in test [8] and in test [2] was 3% each time. Besides, in test [3], the growth inhibition is 99% (active). Further, the result in test [4], in test [5], in test [6] and in test [7] was inactive.
For `CCN(CC)CCCC(C)Nc1ccnc2cc(C#N)ccc12` (centres undefined), the growth inhibition in test [1] is 80% (active); in test [3], 100% (active). In addition, the inhibition in test [2] was -1%. Besides, the result in test [4], in test [5], in test [6] and in test [7] was inactive.
With `Cc1[nH]c(C)c(-c2ccc(Oc3ccc(Cl)cc3)cc2)c(=O)c1C`, the growth inhibition in test [1] is 95% (active); in test [3] it was 96% (active). The inhibition in test [2] is -8%. Also, the result in test [4], in test [5], in test [6] and in test [7] was inactive.
On to `COc1cc(Cc2cnc(N)nc2N)cc(OCCCCCCN)c1OC`, for which the growth inhibition in test [1] is -4%; in test [3], 96% (active). For the same compound, the inhibition in test [2] is -6%. The result in test [4], in test [5], in test [6] and in test [7] was inactive.
As to `FC(F)(F)c1ccc2c(NCCCNc3ccnc4cc(C(F)(F)F)ccc34)ccnc2c1`, the growth inhibition is 101% (active) in test [1] and 100% (active) in test [3]. Moreover, the inhibition in test [2] is 3%. Further, the result in test [4], in test [5], in test [6] and in test [7] was inactive.
For the compound `Nc1nc(N)c2c(Oc3ccc(Cl)c(Cl)c3)cccc2n1`, the values for the growth inhibition in test [1] and in test [3] were 22% and 95% (active), respectively. Moreover, the inhibition in test [2] is -5%. In addition, the result in test [4], in test [5], in test [6] and in test [7] was inactive.
With `CN=C(N)c1ccc(NC(=O)C=Cc2ccc(C(=O)Nc3ccc(C(N)=NC)cc3)cc2)cc1`, the growth inhibition in test [1] is 100% (active); in test [3] it was 97% (active). Also, the inhibition in test [2] was 1%. Also, the result in test [4], in test [5], in test [6] and in test [7] was inactive.
Regarding `COc1ccc(NC(=O)c2ccc(-c3cccc(OCc4ccccc4)c3)cc2)cc1N1CCN(C)CC1`, the inhibition in test [8] was 29%; in test [2] it was -1%. Besides, the growth inhibition in test [3] is 85% (active). Moreover, the result in test [4], in test [5], in test [6] and in test [7] was inactive.
Consider `Oc1ccc(CCNCCCCCNCCCc2ccc(Cl)cc2)cc1O`, for which the results for the inhibition in test [8] and in test [2] were 22% and -3%, respectively. In test [3], the growth inhibition is 91% (active). Further, the result in test [4], in test [5], in test [6] and in test [7] was inactive.
Take `CCNC(=NCc1ccccc1)NCCCCCCNC(=NCc1ccccc1)NCC`: the growth inhibition in test [1] is 95% (active); in test [3], 96% (active). In addition, the inhibition in test [2] is -5%. Besides, the result in test [4], in test [5], in test [6] and in test [7] was inactive.
